For 40 sequences, sensor-assay potency score (higher = more potent) results are on record in the OligoGym collection.
Note: reference of the scale not given here.

One test addresses ITFG1. Briefly: pooled miR-30 sensor sort-seq; sequence = guide strand. The settings on record: shRNA.
Turning to TAATGTTTGATTTTGTCCCCAG, the sensor-assay potency score (higher = more potent) is -0.0623.
With TTTAGGTCTGTCAGCTCCCAGT, the sensor-assay potency score (higher = more potent) was -0.933.
As for TACTTGTAGTGGTCAATGCTGG, the sensor-assay potency score (higher = more potent) was -0.574.
On to TTTATCTTCACAGCCTGGCAGT, for which the sensor-assay potency score (higher = more potent) is -0.637.
Still for that read-out and setting: then TATTGCTGAAATCTTGTAGGAC, with 0.541; and TATCAATGCACTGTGATTCTTG, with 0.396.
The sequence TTATCTTACGAGGACAGTCATT returned a sensor-assay potency score (higher = more potent) of -1.41.
As for TAACTTTAACAAAATAAGCATC, the sensor-assay potency score (higher = more potent) was -1.35.
Regarding TATACATGATATAAGGTCCAGG, the sensor-assay potency score (higher = more potent) was -0.949.
TAGATCACCATTGAAATCCATA had a sensor-assay potency score (higher = more potent) of -0.916.

The target in the next test is ITFG2. Described as above. The settings on record: shRNA.
For the sequence TTGAGGGAGCACACTGTGGTGG, the sensor-assay potency score (higher = more potent) is -0.228.
The same measure, in the same setting: then ATCGTTATCAACGTCTCCGAGG, with -1.09; and TAACGTATCGTTATCAACGTCT, with 0.345; and TAGATCTTCTGGTTGAAAGTGA, with -0.00804.
On the same count and under the same terms, for TACACAGACACCTTCCCGCTGG the value was -0.00421; for TATCGTTATCAACGTCTCCGAG, -0.305; for TAGGTGAGTGGAGACATTCTTG, -0.555.
Still for that read-out and setting: for TTAACGTATCGTTATCAACGTC the value was -0.293.
For TTTCTTGAGGGACACCAGCTGC, the sensor-assay potency score (higher = more potent) is -0.971.
Same read-out and setting: then TTTGATGTTGCCAATTAGGTGA, with -0.267; and TTATACACAGACACCTTCCCGC, with 0.0194.
On the same count and under the same terms, for TTTTCATCCACTTGGAAGCGGA the value was -0.742.

Another test concerns the target ITGA2. The test is described as above. Conditions: shRNA.
As for TTGACTGAGCGCTAACACCAGC, the sensor-assay potency score (higher = more potent) was -1.15.
On the same count and under the same terms, then TTGCATATTGAATTGCTCCGAA, with 0.0822.
The same measure, in the same setting: for TAGCACTTCGTCGCCCACCAGA the value was -1.01; for TAAATCTCCATAGCCATCCAAG, -1.12; for TTGCTTAGTAGGTCTGAACTTT, -0.177.
Same read-out and setting: then TTGTCGGACATCTAGGACTAGA, with -0.587; and TTTCGTAGCACTTCGTCGCCCA, with 0.484.
TACTTCTGTCCCATCAACCGGC displayed a sensor-assay potency score (higher = more potent) of 0.167.
Still for that read-out and setting: then TTCTGTTGGAATACTAGCGATT, with -0.717; and TAAACAGGTAGACTCTTCCTTC, with 0.446; and TGAACTGTGATTTCTGTCCTGC, with 0.82.
The same measure, in the same setting: then TAGGTCTGAACTTTGCACTGAA, with -0.0543.

In another test the target is ITGAM. The description is as above. The settings on record: shRNA.
The sequence TTACACTCAAATACATTCCTTG gave a sensor-assay potency score (higher = more potent) of 0.424.
TTCCTTGCCTTTCACCACCTGA yielded a sensor-assay potency score (higher = more potent) of -0.688.
Same read-out and setting: for TCAGTGTCCAAGTTGAACCCAT the value was -0.0132; for TTCTCTTGGAAGGTCATTGCGT, -0.213; for TTGCTGTCCACGTCCACGGAGC, -1.3.
Same read-out and setting: then TATTGATGCTGCATGACCCGAC, with 0.154.
